The text below walks through data of PubChem BioAssay AID504832 (National Center for Advancing Translational Sciences (NCATS), 2011).

In all, about 310,000 compounds went through this assay and about 18,000 (5.8%) were called active. Where a call stands in place of a potency, no number is given. Roughly 22% stayed inconclusive and do not appear here. The call rests on the fitted dose curve; in most records, active means well fitted inhibition curve with a large enough effect; inconclusive means small, poorly fitted or top-dose-only effect, or another doubt; inactive means no such curve, though single readings can be large or run the other way. The full list was thinned out, with actives kept by preference.
Potency means the concentration at half of the fitted maximal effect.

The test is described as follows: Primary qHTS for delayed death inhibitors of the malarial parasite plastid, 48 hour incubation. The settings on record: P. falciparum luciferase growth in erythrocytes; series mostly up to 28.7 µM. Summed up: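 Firefly luciferase activity from engineered P. falciparum reports growth; inhibitors lower the luminescent signal. Cultures contained 2% hematocrit erythrocytes at 0.1% final parasitemia.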
(In general: In qHTS, concentration-response curves come from the screen itself.)
Consider `O=C(COC(=O)c1ncc(Cl)c(Cl)c1Cl)NNC(=O)c1ccccc1`, for which the Potency result is “inactive”.

As to `CCn1c(=O)c(=O)[nH]c2c(=O)oc3ccc(S(=O)(=O)Nc4ccc(OC)cc4)cc3c21`, the Potency entry was “inactive”.

On to `CCN1C(=O)[C@H]2[C@@H](c3ccc(-c4ccc(F)cc4)cc3)N[C@@](Cc3ccccc3)(C(=O)OC)[C@H]2C1=O`, for which the Potency was 4.65 µM (active).

As to `Cc1ccc(CNC(=O)CSc2nnc3c(n2)[nH]c2ccc(F)cc23)cc1`, the Potency result is “inactive”.

Regarding `Cn1cnnc1SCc1nnc(-c2ccccc2Br)o1`, the Potency result is “inactive”.

On to `Cc1cc(C)n(-c2cc(Oc3ccccc3)ncn2)n1`, for which the Potency result was “inactive”.

For the compound `CCCOc1ccc(C(=O)C(CCC(CNCC)C(=O)c2ccc(OCCC)cc2)CNCC)cc1` (centres undefined), the Potency is 1.85 µM (active).

For `Cc1ccnc(NS(=O)(=O)c2ccc(NC(=O)c3oc4ccc(F)cc4c3C)cc2)n1`, the Potency entry was “inactive”.

Consider `COc1ccc(NS(=O)(=O)c2ccc3oc(SCC(N)=O)nc3c2)cc1`, for which the Potency entry was “inactive”.

Take `O=C(/C=C/c1ccccc1[N+](=O)[O-])OCC(=O)N1CCCC1`: the Potency entry was “inactive”.

Turning to `O=C(NC1CCCC1)C(c1ccc(N2CCOCC2)cc1)N(C(=O)c1ccco1)c1ccccc1F` (centres undefined), the Potency was 10.4 µM (active).

For the compound `Cc1cn([C@H]2CC(F)[C@@H](CO)O2)c(=O)[nH]c1=O` (some centres undefined), the Potency result is “inactive”.

As to `Cc1c(Cl)cccc1NC(=S)NCc1ccc2c(c1)OCO2`, the Potency entry was “inactive”.

As for `CCOc1ccc(C(=O)CCN2CCOCC2)cc1`, the Potency entry was “inactive”.

For `CCOC(=O)c1[nH]c2c(c1-c1ccccc1)C(=O)CC(c1ccc(Cl)cc1)C2` (centres undefined), the Potency entry was “inactive”.

In the case of `O=C(O)/C=C/c1cn(-c2ccccc2)nc1-c1cccs1`, the Potency result is “inactive”.

Take `C/C(=N\N(C)C)c1ccc(OCCOc2ccc([N+](=O)[O-])cc2)cc1`: the Potency result was “inactive”.

Take `COCCn1c(SCC(=O)Nc2ccccc2F)nc2c(c1=O)SCC2`: the Potency entry was “inactive”.

On to `O=C(COC(=O)CNC(=O)C1CCCCC1)NCc1ccccc1`, for which the Potency entry is “inactive”.

For the compound `Cc1cc(N2C(=O)C3CCCN3C2c2ccc(Cl)c(Cl)c2)no1` (centres undefined), the Potency result is “inactive”.

Regarding `COc1ccccc1CCNC(=O)c1c(C)nn(CC(C)C)c1Cl`, the Potency entry is “inactive”.

For `COCCCn1c(SCc2cccc(OC)c2)nc2cc(OC)c(OC)cc2c1=N`, the Potency was 2.62 µM (active).

`CCOc1ccc(C(C)=O)cc1COC(=O)CN1C(=O)NC2(CCCC2)C1=O`: the Potency is 13.1 µM (active).

Regarding `COc1ccc(CN2CC(C(=O)NC3CCCCC3)CC2=O)cc1` (centres undefined), the Potency result is “inactive”.

`Cc1n[nH]c(=O)n1-c1ccc(Oc2ccccc2)cc1`: the Potency result was “inactive”.

As for `COc1ccc(NC(=S)NCCNC(C)=O)cc1`, the Potency result was “inactive”.

As for `CCOc1cccc2cc(C(=O)OCC(=O)Nc3c(C)cccc3CC)c(=O)oc12`, the Potency result was “inactive”.

On to `Cc1cccc(N2CCN(C(C)C(=O)N3CCc4ccccc43)CC2)c1C` (centres undefined), for which the Potency result is “inactive”.

For `O=[N+]([O-])c1ccc(N2CCN(CC(O)COc3ccccc3)CC2)cc1` (centres undefined), the Potency result was “inactive”.

`O=C(c1ccccc1F)N1CCN(S(=O)(=O)c2ccc(Br)cc2)CC1`: the Potency entry was “inactive”.

As for `CCN(CC)C(CNC(=O)CSc1nnnn1-c1cccc(F)c1)c1ccco1` (centres undefined), the Potency result is “inactive”.

Regarding `NS(=O)(=O)c1ccc(CCNC(=O)CNC(=O)Cc2ccccc2)cc1`, the Potency entry is “inactive”.

With `O=C(Nc1ccc(Cl)cc1)Nc1ccc(Oc2cccnc2)nc1`, the Potency result was “inactive”.

Turning to `COc1ccc(-c2[nH]ncc2/C=N/NC(=O)c2cc(Br)ccc2O)c(OC)c1`, the Potency entry was “inactive”.

On to `Cc1ccc(OCCOc2cccc(/C=N/NC(N)=O)c2)cc1`, for which the Potency entry is “inactive”.

On to `c1ccc2c(NCC3CCCO3)nc(-c3ccncc3)nc2c1` (centres undefined), for which the Potency is 13.1 µM (active).

As to `CC(=O)Nc1cccc(NC(=O)c2ccc3c(c2)CCN3S(C)(=O)=O)c1`, the Potency entry was “inactive”.

Turning to `COc1ccc(-n2nnnc2SCc2nc(N)nc(N3CCOCC3)n2)cc1`, the Potency result was “inactive”.

As for `CCOC(=O)C1CCN(C(=O)CC2C(=O)N(Cc3ccccc3)C(C)c3nc4ccccc4n32)CC1` (centres undefined), the Potency is 7.38 µM (active).

Regarding `CSCCC(NC(=O)c1ccccc1)C(=O)N1CCN(Cc2ccc(Cl)cc2)CC1` (centres undefined), the Potency is 2.94 µM (active).

For the compound `O=C(COc1ccc(Cl)cc1)NCCS(=O)(=O)N1CCN(c2ccc(F)cc2)CC1`, the Potency result is “inactive”.

On to `COCCNC(=O)CN(C(=O)CCC(=O)Nc1cc(C)on1)c1ccc(C)cc1C`, for which the Potency entry was “inactive”.

Consider `COc1ccc(C(=O)/C=C/c2cccnc2)c(OC)c1`, for which the Potency was 11.7 µM (active).

With `O=C(CCS(=O)(=O)c1ccccc1)NC1CCCC1`, the Potency result is “inactive”.

Regarding `CCn1c(=S)sc2c(=O)n(CC(=O)Nc3cccc(Br)c3)c(C)nc21`, the Potency entry is “inactive”.

Take `N#Cc1c2c(c(N3CCN(CCO)CC3)n3c1nc1ccccc13)CCCC2`: the Potency is 0.828 µM (active).

With `O=C(CN1C2=NCCN2c2ccccc21)c1cccs1`, the Potency entry is “inactive”.

For the compound `O=C(NCc1cc(F)cc(C(F)(F)F)c1)C1CCC(=O)N(C2CCCC2)C1` (centres undefined), the Potency entry was “inactive”.

As to `O=C(NC(=S)NC1CCCCC1)c1ccc(Cl)cc1`, the Potency entry is “inactive”.

Consider `O=C(O)Cc1ccc(-c2ccccc2)cc1`, for which the Potency entry is “inactive”.

Regarding `COc1ccccc1N(C)C(=O)c1cc(S(=O)(=O)N2CCc3ccccc32)cn1C`, the Potency is 11.7 µM (active).

Take `Cc1cc(OCc2cc(C(=O)NCc3cc(C(C)C)no3)no2)cc(C)c1Cl`: the Potency result was “inactive”.

Regarding `CCCC1=Nc2cc(C(=O)NCc3ccco3)ccc2Sc2ccccc21`, the Potency is 4.65 µM (active).

Turning to `Cc1cc(C)cc(OCc2nnc(SCC(=O)Nc3ccccc3)o2)c1`, the Potency result was “inactive”.

In the case of `COc1ccc(O)c(C(=O)c2cnc3onc(C(C)C)c3c2)c1`, the Potency was 2.62 µM (active).

Regarding `COc1cc(-c2c(-c3ccc4c(c3)OCO4)noc2C)ccc1F`, the Potency entry was “inactive”.

For `Cc1ccc(C)c(NC(=O)COC(=O)Cn2c(C)csc2=O)c1`, the Potency entry is “inactive”.

As for `N#Cc1cccc(CSc2ncnc(N)n2)c1`, the Potency result is “inactive”.

Take `O=C(c1nnc(-c2ccc(Cl)cc2)o1)C1CCCC1`: the Potency entry is “inactive”.

As to `COc1ccc(C(=O)N2CCN(c3ccc(C(C)=O)cc3F)CC2)cc1S(=O)(=O)NC1CC1`, the Potency result was “inactive”.

As for `COc1cccc(-n2c(=S)sc3c(=O)n(-c4ccccc4C)c(SCC(=O)O)nc32)c1`, the Potency entry was “inactive”.

On to `COc1ccc(S(=O)(=O)NCCOc2ccccc2)cc1F`, for which the Potency result is “inactive”.

Turning to `CC(=O)Nc1ccc(/C=N/NC(=O)c2cccs2)cc1`, the Potency entry is “inactive”.

`COc1ccc(NC(=O)NN2CCN(C)CC2)c(OC)c1`: the Potency result is “inactive”.

In the case of `CCOC(=O)c1nnn2c3ccccc3c(=O)n(C)c12`, the Potency result was “inactive”.

For `CCn1cc(C(=O)NCCCN2CCCCCC2)c(=O)c2cc(S(=O)(=O)N3CCc4ccccc4C3)ccc21`, the Potency is 5.22 µM (active).

For the compound `CCc1cccc(CC)c1NC(=S)Nc1ccc2cn[nH]c2c1`, the Potency entry was “inactive”.

With `CCn1nccc1C(=O)Nc1ccc(Cl)c(Cl)c1`, the Potency result was “inactive”.

As to `O=C(Nc1ccccc1)OCc1cn(-c2ccc(Cl)cc2)nn1`, the Potency entry is “inactive”.

Turning to `O=C(Nc1ccccc1)N1CCC(C(=O)N2CCN(Cc3ccccc3)CC2)CC1`, the Potency entry is “inactive”.

As for `Cc1cccc(NC(=O)Nc2nnc(-c3ccccc3)o2)c1`, the Potency result was “inactive”.

For the compound `COc1ccc(S(=O)(=O)N2CCOCC2)cc1C(=O)NC1CCCCC1`, the Potency entry was “inactive”.

As to `CN1/C(=c2/s/c(=C3/C(=O)N(c4ccccc4)NC3=Nc3ccccc3)n(C)c2=O)C(C)(C)c2ccccc21`, the Potency was 13.1 µM (active).

For `CCN(c1ccccc1)S(=O)(=O)c1cccc(C(=O)NCc2ccccc2CN2CCOCC2)c1`, the Potency was 13.1 µM (active).

Turning to `CCOC(=O)C1CCN(C(=O)C2CCCN(S(=O)(=O)c3ccc(OC)c(Cl)c3)C2)CC1` (centres undefined), the Potency result is “inactive”.

As to `Cn1nc(C(F)(F)F)c(C(=O)Nc2cccc(C(F)(F)F)c2)c1SCc1ccc(Cl)cc1`, the Potency was 1.85 µM (active).

For the compound `CCOc1ccc2[nH]c3nc(SCC(=O)NC4CCCC4)nnc3c2c1`, the Potency entry is “inactive”.

`CCc1ccc(C(=O)COC(=O)c2ccco2)cc1`: the Potency entry is “inactive”.

As to `CC(C)Oc1ccc(CCc2nnc(SCC(=O)O)n2-c2ccccc2)cc1`, the activity change, negative = inhibition was 1.18% [at 5.75 µM] (inactive).

`Cc1nnc(N/N=C/C2CC=CCC2)[nH]c1=O` (centres undefined): the Potency result is “inactive”.

On to `CCN(CC)S(=O)(=O)c1ccc(Cl)c(C(=O)NCCN2CCOCC2)c1`, for which the Potency entry is “inactive”.

For the compound `Cc1cc(Nc2ccc(C(=O)N3CCCCC3)cc2)c2cccc(C)c2n1`, the Potency entry is “inactive”.

On to `O=C(NCc1cccc(C(F)(F)F)c1)c1cccc(S(=O)(=O)N2CCN(Cc3ccccc3)CC2)c1`, for which the Potency result was “inactive”.

For `Cc1ccccc1OCC(=O)N(Cc1cccc(F)c1)C1CCS(=O)(=O)C1` (centres undefined), the Potency result was “inactive”.

For the compound `C=C(C)COc1ccc(-c2nc(N)ncc2-c2ccccc2OC)c(O)c1`, the Potency result is “inactive”.

`O=C(CCN1C(=O)[C@@H]2Cc3ccccc3CN2C1=O)NCCc1ccccc1`: the Potency result is “inactive”.

Consider `COc1ccc(-c2n[nH]c(C)c2-c2ccc(OC)c(OC)c2)c(O)c1`, for which the Potency is 13.1 µM (active).

On to `CCOC(=O)C(Cc1ccccc1)NC(=O)CCC(=O)c1ccc(OC)cc1` (centres undefined), for which the Potency result is “inactive”.

On to `CCCc1nc2ccccc2c(C(=O)OCc2nnc(-c3cc(OC)c(OC)c(OC)c3)o2)c1CC`, for which the Potency is 4.65 µM (active).

As for `COc1ccc(N2CCN(C(=O)CN3C(=O)COc4ccccc43)CC2)cc1`, the Potency entry was “inactive”.

On to `COc1ccc(Cl)cc1-n1c(C)cc(C(=O)OCC(=O)N2CC(=O)Nc3ccccc32)c1C`, for which the Potency was 5.22 µM (active).

In the case of `O=C(c1cc(-c2ccco2)nc2ccccc12)N(Cc1nnc(-c2ccc(Cl)cc2)o1)C1CC1`, the Potency was 4.15 µM (active).

With `COC(=O)c1ccc2ccccc2c1OC1OC(CO)C(O)C(O)C1NC(C)=O` (centres undefined), the Potency result was “inactive”.

With `Cc1ccccc1N1CCN(CCCN2C(=O)C3CCCCN3C2=O)CC1` (centres undefined), the Potency entry is “inactive”.

`O=S(=O)(NC1CC1)c1ccc(F)c(F)c1`: the Potency entry was “inactive”.

For the compound `COc1ccc(CNC(=O)CCN2C(=O)c3ccccc3C2=O)cc1`, the Potency result is “inactive”.

For the compound `Nc1nc(NCC(=O)O)nc(N2CCCCCC2)c1[N+](=O)[O-]`, the Potency entry is “inactive”.

`COc1ccc(CNS(=O)(=O)c2ccc(NC(=O)N3CCCCC3)cc2)cc1`: the Potency entry is “inactive”.

Take `O=C(NC1CCCCC1)c1cc([N+](=O)[O-])ccc1N1CCOCC1`: the Potency result was “inactive”.

On to `O=C(NCc1ccco1)/C(=C/c1ccco1)NC(=O)c1ccccc1`, for which the Potency result is “inactive”.

For the compound `Cc1ccc(S(=O)(=O)n2cccc2CO)cc1`, the Potency entry is “inactive”.

`O=C(COc1cccc2ccccc12)Nc1cc(S(=O)(=O)N2CCOCC2)ccc1N1CCOCC1`: the Potency is 11.7 µM (active).

In the case of `CCC(=O)Nc1ccc(-c2ccc(N3CCCCC3)nn2)cc1`, the Potency entry was “inactive”.

For the compound `CC1CN(S(=O)(=O)c2cccc(C(F)(F)F)c2)CN1C(=O)N1CCOCC1` (centres undefined), the Potency entry is “inactive”.

On to `CS(=O)(=O)c1ccccc1C(=O)Nc1ccc2sccc2c1`, for which the Potency result is “inactive”.

As to `O=C(COC(=O)C1CC2CCCC(C1)C2=O)NC(=O)c1ccccc1` (centres undefined), the Potency result was “inactive”.

As to `COc1ccccc1N1CC(C(=O)Nc2nnc(SCC(=O)NCC3CCCO3)s2)CC1=O` (centres undefined), the Potency entry is “inactive”.

With `O=C(CNC(=O)c1ccc(Br)o1)NCC1CCCO1` (centres undefined), the Potency entry is “inactive”.

Take `COc1ccc(NC(=O)c2cccc(Cl)c2)c[n+]1[O-]`: the Potency entry was “inactive”.
